{"source": "PubChem BioAssay (Tox21)", "note": "Records with an inconclusive call do not appear. Entries that show only a call come without a potency. Active and inactive are the calls of the source. Unless noted, calls come from the whole dose curve."}
{"experiment": "qHTS assay to identify small molecule agonists of the hypoxia (HIF-1) signaling pathway - cell viability counter screen (AID 1224844); note: nearly all actives have a fitted effect of over 50% in size", "settings": "HRE-bla ME-180 viability, CellTiter-Glo luminescence, 17 h; series mostly up to 76.8 µM", "how_it_was_run": "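Multiplexed with the HRE beta-lactamase assay, this viability read used CellTiter-Glo luminescence (30 min, RT) on HRE-bla ME-180 cells treated 17 hrs with compounds in 0.5% dialyzed FBS medium.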"}
{"molecule": "C#Cc1ccc(-c2ccccc2F)cc1", "Potency": "inactive"}
{"molecule": "CCC(COC(=O)CCS)(COC(=O)CCS)COC(=O)CCS", "Potency": "inactive"}
{"molecule": "Cl[Si](Cl)(c1ccccc1)c1ccccc1", "Potency": "inactive"}
{"molecule": "NC(=S)NC(N)=S", "Potency": "inactive"}
{"molecule": "CCCCCCC1CCCC(=O)O1", "note": "(configuration not stated)", "Potency": "inactive"}
{"molecule": "[Cl][Pt-2]([Cl])([Cl])[Cl]", "Potency": "inactive"}
{"molecule": "C=Cc1ccccc1C=C", "Potency": "inactive"}
{"molecule": "C=C(C)C(=O)OCCCCCCCCCC", "Potency": "inactive"}
{"molecule": "CC(C)CCOC(=O)/C=C/c1ccccc1", "Potency": "inactive"}
{"molecule": "CCc1ccc(Br)cc1", "Potency": "inactive"}
{"molecule": "C[C@H]1NCc2cc(-c3ccc4c(=O)c(C(=O)O)cn(C5CC5)c4c3OC(F)F)ccc21", "activity change, negative = cytotoxicity": "6.72% [at 15.8 µM] (inactive)"}
{"molecule": "CC1=CCC(=C(C)C)CC1", "Potency": "inactive"}
{"molecule": "Cc1c(C)c2c(c(C)c1OC(=O)c1cccnc1)CC[C@@](C)(CCC[C@H](C)CCC[C@H](C)CCCC(C)C)O2", "Potency": "inactive"}
{"molecule": "Cc1cccc(C(=O)O)c1O", "Potency": "inactive"}
{"molecule": "CCCNCCC", "Potency": "inactive"}
{"molecule": "Cc1cccc2cccnc12", "Potency": "inactive"}
{"molecule": "Nc1nc2c(ncn2COCCO)c(=O)[nH]1", "Potency": "inactive"}
{"molecule": "CCC(C)[O-].CCC(C)[O-].CCOC(=O)/C=C(/C)[O-].[Al+3]", "Potency": "inactive"}
{"molecule": "Cc1ccc(C(C)C)cc2c(C)ccc1-2", "Potency": "inactive"}
{"experiment": "qHTS assay to identify small molecule agonists of the hypoxia (HIF-1) signaling pathway (AID 1224846; active = well fitted activation curve with a large enough effect in the signal ratio in the repeat runs, not every such curve was filed as active; the % refers to the signal ratio)", "settings": "HRE-bla ME-180 cells, beta-lactamase ratio, 17 h; series mostly up to 76.8 µM", "how_it_was_run": "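Hypoxia-pathway activation was scored as increased beta-lactamase from an HRE-controlled reporter in ME-180 cells; plated at 2,000 cells per well with 0.5% dialyzed FBS, they were exposed 17 hrs to compounds and then given CCF4-AM.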"}
{"molecule": "CCN(CC)C(=O)c1cc(S(=O)(=O)Cc2ccccc2)c(N2CCC(c3ccccc3)CC2)cc1N(CC)CCN(C)C", "Potency": "inactive"}
{"molecule": "Clc1nnc(Cl)c2ccccc12", "Potency": "inactive"}
{"molecule": "O=[N+]([O-])c1cccc(C(F)(F)F)c1", "Potency": "inactive"}
{"molecule": "CC(C)(C)NSc1nc2ccccc2s1", "Potency": "inactive"}
{"molecule": "CC(C)(c1cc(Br)c(OCC(Br)CBr)c(Br)c1)c1cc(Br)c(OCC(Br)CBr)c(Br)c1", "note": "(configuration not stated)", "Potency": "inactive"}
{"molecule": "CCC(CC)(CC(=O)Nc1cccc(/C=C/c2nc(C3CCC3)cs2)c1)C(=O)O", "Potency": "inactive"}
{"molecule": "COc1cc(/C=C/c2ccccc2)oc(=O)c1", "Potency": "inactive"}
{"molecule": "CCOC(=O)NNc1ccc(N(CC)CC(C)O)nn1", "note": "(configuration not stated)", "Potency": "inactive"}
{"molecule": "O=C1CCCCCCCCCCCCCCCO1", "Potency": "inactive"}
{"molecule": "COCCOc1cc2cc(C(=O)NC3CCN(C(C)C)CC3)n(CC(=O)Nc3ccc(Cl)cn3)c2cn1", "Potency": "inactive"}
{"molecule": "CC1=Nc2ccccc2C1(C)C", "Potency": "inactive"}
{"molecule": "O=C1C(c2[nH]c3ccc(S(=O)(=O)O)cc3c2O)=Nc2ccc(S(=O)(=O)O)cc21", "Potency": "inactive"}
{"molecule": "c1ccc(SSc2ccccc2)cc1", "Potency": "inactive"}
{"molecule": "S=C([S-])NCCNC(=S)[S-].S=C([S-])NCCNC(=S)[S-].[Mn+2].[Zn+2]", "Potency": "inactive"}
{"molecule": "O=C(O)Cc1ccccc1Nc1c(Cl)cccc1Cl", "Potency": "inactive"}
{"molecule": "COc1cc(S(=O)(=O)O)c(C)cc1N=Nc1c(O)ccc2cc(S(=O)(=O)O)ccc12", "Potency": "inactive"}
{"molecule": "Nc1ccc(NCCO)c([N+](=O)[O-])c1", "Potency": "inactive"}
{"molecule": "CC(CO)Oc1ccccc1", "note": "(configuration not stated)", "Potency": "inactive"}
{"molecule": "O=C(/C=C/c1ccc(O)c(O)c1)O[C@@H](C(=O)O)[C@@H](OC(=O)/C=C/c1ccc(O)c(O)c1)C(=O)O", "Potency": "inactive"}
{"molecule": "C#Cc1ccc(-c2ccccc2F)cc1", "Potency": "inactive"}
{"molecule": "CCC(COC(=O)CCS)(COC(=O)CCS)COC(=O)CCS", "Potency": "inactive"}
{"molecule": "Cl[Si](Cl)(c1ccccc1)c1ccccc1", "Potency": "inactive"}
{"molecule": "NC(=S)NC(N)=S", "Potency": "inactive"}
{"molecule": "CCCCCCC1CCCC(=O)O1", "note": "(configuration not stated)", "Potency": "inactive"}
{"molecule": "[Cl][Pt-2]([Cl])([Cl])[Cl]", "Potency": "inactive"}
{"molecule": "C=Cc1ccccc1C=C", "Potency": "inactive"}
{"molecule": "C=C(C)C(=O)OCCCCCCCCCC", "Potency": "inactive"}
{"molecule": "CC(C)CCOC(=O)/C=C/c1ccccc1", "Potency": "inactive"}
{"molecule": "CCc1ccc(Br)cc1", "Potency": "inactive"}
{"molecule": "C[C@H]1NCc2cc(-c3ccc4c(=O)c(C(=O)O)cn(C5CC5)c4c3OC(F)F)ccc21", "activation": "0.068% [at 15.8 µM] (inactive)"}
{"molecule": "CC1=CCC(=C(C)C)CC1", "Potency": "inactive"}
{"molecule": "Cc1c(C)c2c(c(C)c1OC(=O)c1cccnc1)CC[C@@](C)(CCC[C@H](C)CCC[C@H](C)CCCC(C)C)O2", "Potency": "inactive"}
{"molecule": "Cc1cccc(C(=O)O)c1O", "Potency": "inactive"}
{"molecule": "CCCNCCC", "Potency": "inactive"}
{"molecule": "Cc1cccc2cccnc12", "Potency": "inactive"}
{"molecule": "Nc1nc2c(ncn2COCCO)c(=O)[nH]1", "Potency": "inactive"}
{"molecule": "CCC(C)[O-].CCC(C)[O-].CCOC(=O)/C=C(/C)[O-].[Al+3]", "Potency": "inactive"}
{"molecule": "Cc1ccc(C(C)C)cc2c(C)ccc1-2", "Potency": "inactive"}
